Source: PubChem (National Center for Advancing Translational Sciences (NCATS))
The full list was thinned out, with hits kept by preference.
Cycloheximide cs: affects cycloheximide protein synthesis inhibition readout, counter-screen. cell reporter, cycloheximide protein synthesis inhibition counterscreen. max response, %. hit rate 12% among 300,000. AID 2314; in the data active means max response mostly above about 13%, no sharp cut-off; inactive means mostly below about 14%; further: read at 38.3 µM for the half of the compounds with a filed dose; 0% is about no effect
LmPK inhibitor: LmPK (Leishmania mexicana) enzyme inhibition; Q27686; purified LmPK, Kinase-Glo ATP luminescence, 1 h; Potency, µM (top dose mostly 57.5 µM), for the others: at the highest dose activity change, negative = inhibition, hits mostly inhibitors; hit rate 0.37% among 290,000; AID 1721; further: potency means the concentration at half of the fitted maximal effect; on the % scale 0 is the no-effect control and ±100 the full control effect
Target sequence (Q27686 whole entry, looked up): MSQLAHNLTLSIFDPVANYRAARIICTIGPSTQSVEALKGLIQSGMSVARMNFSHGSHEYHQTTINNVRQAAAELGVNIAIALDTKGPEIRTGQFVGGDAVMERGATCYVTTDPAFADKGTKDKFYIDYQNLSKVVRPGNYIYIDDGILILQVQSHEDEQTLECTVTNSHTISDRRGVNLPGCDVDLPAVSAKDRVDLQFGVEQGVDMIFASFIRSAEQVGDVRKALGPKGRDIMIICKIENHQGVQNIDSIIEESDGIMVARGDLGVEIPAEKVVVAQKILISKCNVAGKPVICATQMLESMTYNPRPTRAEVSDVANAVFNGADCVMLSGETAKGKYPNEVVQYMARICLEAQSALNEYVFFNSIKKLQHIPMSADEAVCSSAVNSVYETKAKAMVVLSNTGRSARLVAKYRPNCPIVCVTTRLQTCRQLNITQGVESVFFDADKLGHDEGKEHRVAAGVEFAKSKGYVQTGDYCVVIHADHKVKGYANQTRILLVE
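Kinase-Glo luminescence read after 1 h RT reaction of 0.1 nM LmPK with 0.5 mM PEP and 0.1 mM ADP. Activity scaled between uninhibited and enzyme-free controls.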
Sm TGR block: inhibitors of Schistosoma mansoni thioredoxin glutathione reductase; Potency, µM (highest dose often 114 µM), inactives show at the top dose activity change, negative = inhibition, usual class: inhibitors; purified TGR, DTNB reduction, TNB absorbance 405 nm; hit rate 3% among 360,000; Q962Y6; further: potency means the concentration at half of the fitted maximal effect; on the % scale 0 is the no-effect control and ±100 the full control effect; nearly all actives have a fitted effect of over 60% in size
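TGR 20 nM + NADPH 100 uM (dispensed conc.), cpd preinc 15 min RT; start with NADPH (500 uM addition) then DTNB (15 mM addition). Kinetic TNB absorbance, 405 nm filter. Four-parameter Hill fit across titration.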
TbPYK inhibitor: inhibitors of Trypanosoma brucei pyruvate kinase. TbPYK enzyme, Kinase-Glo Plus ATP luminescence, 45 min. hit rate 0.12% among 410,000. Potency, µM (series often up to 76.8 µM), for the others: top-dose activity, negative = inhibition, hits mostly inhibitors. AID 624173. Q57TT1; further: potency means the concentration at half of the fitted maximal effect; on the % scale 0 is the no-effect control and ±100 the full control effect; nearly all actives have a fitted effect of over 50% in size
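ADP (130 uM final) triggers the TbPYK reaction after compound addition; incubation is 45 min at room temperature. Kinase-Glo Plus is then added and luminescence imaged. Normalized data are fitted to concentration-effect curves.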
FBPA Giardia inh: Giardia lamblia aldolase inhibition | A8B2U2 | purified Giardia FBPA | Potency, µM (highest dose often 59.6 µM), for inactives: at the highest dose activity, negative = inhibition, usual class: inhibitors | hit rate 0.71% among 290,000 | AID 2451; further: potency means the concentration at half of the fitted maximal effect; on the % scale 0 is the no-effect control and ±100 the full control effect; nearly all actives have a fitted effect of over 55% in size
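Giardia FBPA (40 nM reagent) was preincubated 10 min at RT with compound (up to 57.5 uM final), then substrate plus GAPDH/TPI/NAD/arsenate coupling system with diaphorase/resazurin was added; resorufin fluorescence (525/598 nm) was read after 20 min.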
Shiga toxin inh: Shiga toxin inhibition; Vero cells, Shiga toxin protein synthesis inhibition reporter; inhibition, % at 38.7 µM; hit rate 9.2% among 290,000; in the data active means inhibition mostly above about 28%, no sharp cut-off; inactive means mostly below about 43%; further: 0% is about no effect
* = called active by the depositor; i = inactive; ? = inconclusive; / = no result given; + = active, no number; [ ] = another dose, or the depositor's remark. Unless noted, the call rests on the fitted dose curve; in most records, active means well fitted curve in the direction sought with a large enough effect; inconclusive means small, poorly fitted or top-dose-only effect, or another doubt; inactive means no such curve, though single readings can be large; an effect the other way counts as inactive or inconclusive.

SMILES	Cycloheximide cs	LmPK inhibitor	Sm TGR block	TbPYK inhibitor	FBPA Giardia inh	Shiga toxin inh
Cc1ccc(S(=O)(=O)N2CC3(O)CN(C(=O)OC(C)C)N(C(=O)OC(C)C)CC3(OC(=O)NCc3ccccc3F)C2)cc1 (configuration not stated)	/	/	/	9%	/	/
CCCCC#Cc1ccc2c(c1)COc1c3ccccc3nn1-2	37*	-18%	-34%	2%	0%	56*
Cc1ccc(NC(=O)Nc2ccccc2C(N)=O)cc1	29*	16µM*	1%	-17%	-2%	63*
CC(=O)N1CCN(c2ccc(Oc3ncnc4sccc34)cc2)CC1	-4	1%	11%[11.4 µM]	-4%	-2%	-21
CCC(C)C(=O)OC1C2CC3=C4CC(=O)OC(c5ccoc5)[C@]4(C)CCC3[C@@](C)(C2=O)C(CC(=O)OC)C1(C)C (some centres not stated)	/	/	/	/	-8%	/
NC(=O)c1ccc(NC(=O)C2COc3ccccc3O2)cc1 (configuration not stated)	-2	0%	4%	-7%	26%	-2
CCOc1ccc(-c2cn(CCC#N)cn2)cc1	15*	-3%	2%	2%	9%	18
COC(=O)c1cc(-c2ccc(OC)cc2)n[nH]1	27*	-14%	/	-2%	-5%	103*
COc1ccc(CN2CCNC(=O)C2CC(=O)O)c(OC)c1 (configuration not stated)	-3	1%	35µM*	-6%	0%	-7
Cc1ccc(S(=O)(=O)c2nc(-c3ccccc3F)oc2NCc2ccccc2)cc1	/	/	48%	-7%	/	/
O=[N+]([O-])c1cc(-c2cnc3ccccc3n2)ccc1Oc1ccc(Br)cc1	29*	-1%	32%	0%	0%	111*
O=C(Nc1ccc(OC(F)F)cc1)c1ncc(Cl)c(Cl)c1Cl	14	4%	6%	4%	0%	10
CN(C)C(=O)CNC(=O)Cc1ccccc1	/	/	/	0%	/	/
O=S1(=O)c2ccccc2C(CCO)N1Cc1ccccc1 (configuration not stated)	-5	0%	28µM*	1%	-21%	-19
Cc1ccc(C(=O)Nc2ncc3c(Cl)cccc3n2)cc1	-5	13µM*	13%	-19%	-9%	-18
Cc1ccc(SCCC(=O)N2CCOCC2)cc1	26*	0%	-20%	0%	-1%	82
Cc1ccc2[nH]c(-c3ccc(F)cc3F)cc(=O)c2c1	32*	/	/	/	-5%[89.2 µM]	+
COc1ccc(C(=O)NC2CCSc3ccccc32)cc1F (configuration not stated)	13*	2%	-10%	-3%	-7%	7
Cc1cc(C)cc(CC2CC(=O)N(c3nc(C)cc(C)n3)C2=O)c1 (configuration not stated)	27*	-7%	13%	5%	0%	51*
O=C(Nc1ccc2c(c1)OCCO2)c1cc(-n2cnnc2)ccc1Cl	-2	-1%	-19%	-12%	-5%	-11
CC1CCCN(C(=O)CNS(=O)(=O)c2cccs2)C1 (configuration not stated)	27*	-1%	0%	-3%	4%	54
O=C(CSc1ncccn1)c1ccccc1Br	26*	7%	-2%	-30%	-26%	35*
Oc1ccc(F)cc1-c1cc(-c2ccc3c(c2)OCCO3)n[nH]1	42*	0%	11%	3%	-4%	90*
O=C(NCc1ccc(Cl)cc1)c1cnn2ccccc12	56*	7%	5%	7%	-6%	80*
CC(=C(CCOP(=O)(O)O)SC(=O)c1ccccc1)N(C=O)Cc1cnc(C)nc1N	/	/	/	5%[33.2 µM]	-7%	/
SMILES	Cycloheximide cs	LmPK inhibitor	Sm TGR block	TbPYK inhibitor	FBPA Giardia inh	Shiga toxin inh
O=c1c(=O)n(-c2cccc(Cl)c2)ccn1Cc1cccc(F)c1	/	/	-19%	-5%	/	/
O=[N+]([O-])c1ccc(/C=N/NC2=NS(=O)(=O)c3ccccc32)cc1	2	1%	5%	0%	-8%	-7
Cc1ccc(OCc2ccc(C(=O)O)o2)c([N+](=O)[O-])c1	13*	4%	-16%	-2%	29%	22
COCCn1c(C)cc(C(=O)CSc2nc3ccccc3c(=O)[nH]2)c1C	53*	-6%	-23%	-4%	-9%	92*
Cc1nc2ccc(NC(=O)c3ccc(Br)o3)cc2s1	36*	-6%	-26%	29%	-13%	66*
COc1cc(SC)ccc1C(=O)NCc1ccc(C)cc1	16*	5%	1%	6%	0%	31
CN(Cc1cccc2cnccc12)C(=O)CCc1nnc(CCc2ccccc2)o1	37*	4%	5%	-1%	-1%	47*
Nc1ccc(/C=C/c2ccc3ncccc3c2)cc1	38*	-14%	0%	0%	5%	85*
COC(=O)c1ccc2nc(NC(=O)C(C)(C)C)sc2c1	-7	2%[11.5 µM]	20%	-3%	-1%	-7
O=C(C(Cc1ccccc1)N1C(=O)C2C3C=CC(C3)C2C1=O)N1CCCCC1 (configuration not stated)	-2	8%	0%	-11%	1%	3
CSc1nnc(C2CCN(CC(=O)Nc3ccccc3N3CCOCC3)CC2)n1C(C)C	-3	-4%	-8%	2%	2%	-6
Cc1ccc(C2CC(=O)Oc3cc(C)c(Cl)c(C)c32)cc1 (configuration not stated)	3	/	/	/	-1%[89.2 µM]	i
Cc1ccc2nc(Cl)cc(=O)n2c1	/	/	/	0%	/	/
COc1ccc2nc(/C(C#N)=C\c3ccc(C(=O)O)cc3)[nH]c2c1	-1	-4%	-12%	4%	?	-5
CC(OC(=O)CNC(=O)c1sc2ccccc2c1Cl)c1ccccc1 (configuration not stated)	/	/	-1%	-2%	/	/
CCc1nc(Nc2ccc3c(c2)OCO3)c2oc3ccccc3c2n1	12*	-2%	-2%	-8%	-24%	62*
Oc1c(C(Nc2ccccn2)c2cccnc2)cc(Cl)c2cccnc12 (configuration not stated)	-2	4%	4.5µM*	36%	-28%	17
COc1cccc(-c2cc(C(=O)NCCc3ccc(C)cc3)[nH]n2)c1	/	/	-6%	-3%	/	/
CC(C)(C)NC(=O)Cn1nnc(-c2ccc(Cl)cc2)n1	-2	-1%	-1%	-2%	6%	16
Cc1nnc(-c2ccc(Oc3ccc(Br)cc3)c([N+](=O)[O-])c2)o1	-3	2%	-1%	37%	1%	3
CCCCc1nc(N2CCN(C(=O)c3ccco3)CC2)c(C#N)c2c1CCCC2	21*	0%	-5%	7%	/	63*
O=C(c1cccs1)c1no[n+]([O-])c1C(=O)c1cccs1	9	21%	0.1µM*	-13%	4µM*	24
COc1ccccc1CNC(=O)c1ccc(N2CCCC2)c(NC(=O)NCc2ccccc2)c1	/	/	6%	-6%	/	/
Fc1cccc(CSc2ccc(-c3ccc4c(c3)OCO4)nn2)c1	11	3%	-2%	4%	3%	11
CCCOC1CCCN(C(=O)c2ccc(OC)c(OC3CCN(C(C)C)CC3)c2)C1 (configuration not stated)	19*	3%	-9%	4%	-3%	20
